About 200 (4.4%) of roughly 4,500 compounds were called active.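 How the source made its calls: active means cell survival measured by absorbance rises more than 2.5-fold over infected cells without compound; inactive means the rest.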 Only a selection was taken, and actives are over-represented in it overall.
Assay: survival after telomere uncapping, modulators, primary screen, cell-based (AID 1259312);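 further: virus expresses mutant telomerase RNA that uncaps telomeres and kills cells; compound added 2 days after infection so exposure lasts 3 days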
Details: HCT116 + Ad-hTR-mut, MTT, 5 d; at 10 µM, active compounds read high

Compound	fold change
COC1OC(COC(c2ccccc2)(c2ccccc2)c2ccccc2)C(O)C(O)C1O (stereo unspecified)	2.72 (active)
Brc1ccc(-c2csc(N3CCOCC3)n2)cc1	1.56 (inactive)
CN(C)c1nc(N)nc(CN(C)S(=O)(=O)c2ccccc2)n1	-1.09 (inactive)
Oc1ccc(Br)cc1C=Nc1cc(Cl)cc(Cl)c1	inactive
O=C(c1ccc(COc2ccc(I)cc2)o1)N1CCCC1	-1.09 (inactive)
Cn1cc(/C=C2\C(=O)NC(=S)N(c3ccc(Br)cc3)C2=O)c2ccccc21	-1.42 (inactive)
c1ccc(N=C(Nc2ccccc2)N2CCOCC2)cc1	1.32 (inactive)
CC1(C)CC(=O)C2=C(C1)OC(N)=C(C#N)C2c1cc(Br)cs1 (stereo unspecified)	-1.65 (inactive)
O=C1NC(=S)N/C1=C\c1ccc(Cl)cc1Cl	5.07 (active)
CC(C)N1CC=C2C(C#N)=C(N)C(C#N)(C#N)C(c3ccc(F)cc3)[C@H]2C1 (stereo partly specified)	3.68 (active)
O=[N+]([O-])c1ccc(Nc2ccc(O)cc2)c([N+](=O)[O-])c1	-1.07 (inactive)
Cc1cc(Cl)c2ccccc2n1	-1.67 (inactive)
Cc1[nH]nc2c1C(c1ccncc1)C(C#N)=C(N)O2 (stereo unspecified)	2.49 (inactive)
COc1cc2c(cc1N)OCO2	-1.08 (inactive)
COC(=O)Nc1ncc(CN2CCOCC2)s1	-2.39 (inactive)
O=C(Nc1nc2c(s1)CCCC2)C1CC(=O)N(c2ccc(F)cc2)C1 (stereo unspecified)	-2.42 (inactive)
NC[C@@H]1O[C@H](O[C@H]2[C@@H](O)[C@H](O[C@@H]3[C@@H](O)[C@H](N)C[C@H](N)[C@H]3O[C@H]3O[C@H](CN)[C@@H](O)[C@H](O)[C@H]3N)O[C@@H]2CO)[C@H](N)[C@@H](O)[C@@H]1O	-1.27 (inactive)
N#CCS/C(SCC(=O)c1ccc(Br)cc1)=C(/C#N)C(=O)c1ccc(Br)cc1	1.41 (inactive)
O=c1cc(-c2ccc(O)cc2)oc2c(O)c(O)ccc12	1.16 (inactive)
CC1CCCN(S(=O)(=O)c2ccc(Br)cc2)C1 (stereo unspecified)	1.44 (inactive)
NC1CCCc2c1[nH]c1ccc(Br)cc21 (stereo unspecified)	-11 (inactive)
COc1ccc(S(=O)(=O)NC2CCCCCC2)cc1	3.33 (active)
c1ccc2c(c1)[nH]c1nc3nnnn3nc12	active

Compound	fold change
O=[N+]([O-])c1ccc(O)c(N=Cc2cc(Br)cc(Br)c2O)c1	active
CCN(CC)CCNc1ccc([N+](=O)[O-])cc1[N+](=O)[O-]	3.5 (active)
Cc1cc(C)c(CSc2nc(C)cc(=O)[nH]2)c(C)c1	inactive
CCOC(=O)CO/N=C(\C(=O)O)c1ccn[nH]1	inactive
N#CCN(CC#N)C(=O)c1cccs1	4.34 (active)
CCOC(=O)c1c(NC(=O)C23CC4CC(CC(C4)C2)C3)sc2c1CCCCC2	-1.2 (inactive)
O=S(=O)(Nc1ccc(Cl)cn1)c1ccc(Br)cc1	-1.1 (inactive)
CCS(=O)(=O)c1ccsc1S(=O)(=O)CC	-1.28 (inactive)
Cn1cc([N+](=O)[O-])c(C(=O)n2cccn2)n1	-1.36 (inactive)
Cc1cc(NS(=O)(=O)c2ccc(N)cc2)no1	-1.35 (inactive)
CCc1nnc(NC(=O)CN(C)CCC#N)s1	-1.46 (inactive)
O=S(=O)(c1ccc2ccccc2c1)N1CCc2ccccc21	1 (inactive)
COc1ccc2c(c1)-c1c(ssc1=S)C(C)(C)N2C(=O)CSc1ncn[nH]1	-3.53 (inactive)
O=S(=O)(c1ccccc1)N1CCN(CCO)CC1	-1.34 (inactive)
c1ccc(-c2noc(CSc3nnnn3-c3ccccc3)n2)cc1	-1.1 (inactive)
CCCN1CC2=C(OC(N)=C(C#N)C2c2ccc(SC)cc2)/C(=C/c2ccc(SC)cc2)C1 (stereo unspecified)	5.06 (active)
O=C(O)CNC(=O)c1cccs1	1.14 (inactive)
CC(Sc1nnc(Cc2ccccc2)n1C1CCCCC1)c1nc(N)nc(N2CCCc3ccccc32)n1 (stereo unspecified)	-1.7 (inactive)
CCOC(=O)C1=C(C)OC(N)=C(C#N)C1c1cccs1 (stereo unspecified)	2.09 (inactive)
Cc1ccc(C)n1-c1sc2c(c1C(=O)O)CCCC2	-1.1 (inactive)
O=c1ccc2ccccc2[nH]1	-1.85 (inactive)
OCCOc1c(Cl)cc(Cl)c2cccnc12	-1.42 (inactive)
Cc1ccc(C)n1-c1ccc(NC2CCCC2)c([N+](=O)[O-])c1	-1.34 (inactive)

Compound	fold change
CN(C)CCNc1ccc(Cl)cc1[N+](=O)[O-]	1.53 (inactive)
CCN(C(=O)c1cccs1)C1CCCCC1	-1.05 (inactive)
C(=N\c1nccs1)/c1ccco1	-1.62 (inactive)
CN=C1S/C(=C/c2cn(Cc3ccc(F)cc3)c3ccccc23)C(=O)N1C	-1.32 (inactive)
CCc1ccc(C(C2C(=O)CC(C)(C)CC2=O)C2C(=O)CC(C)(C)CC2=O)s1	-2.62 (inactive)
CCOC(=O)c1c(NC(=O)c2cccs2)sc2c1CCCCC2	1.37 (inactive)
O=C(COc1ccccc1)N=Nc1c(O)[nH]c2ccccc12	inactive
CC(C)(C)NC(=O)Nc1cccnc1Cl	-1.98 (inactive)
COC1OC(C)C(OCc2ccccc2)C(O)C1O (stereo unspecified)	1.93 (inactive)
Cn1c(=O)n(C)c2cc(CN3C(=O)c4ccccc4C3=O)ccc21	1.01 (inactive)
S=c1[nH]nc(COc2ccccc2)n1-c1ccccc1	1.72 (inactive)
CNCC1COCCO1 (stereo unspecified)	-2.02 (inactive)
CCOC(=O)c1cnn2cc(-c3[nH]ncc3[N+](=O)[O-])cnc12	-1.64 (inactive)
COc1ccc(Oc2coc3cc(O)ccc3c2=O)cc1	-2.75 (inactive)
CCCCCC(=O)O[C@]1(C(C)=O)CC[C@H]2[C@@H]3CCC4=CC(=O)CC[C@]4(C)[C@H]3CC[C@@]21C	-1.16 (inactive)
CCCN=C(CC)c1c(C(F)(F)F)[nH]n(-c2nc3ccccc3s2)c1=O	inactive
O=[N+]([O-])c1ccc(N2CCOCC2)c(S(=O)(=O)N2CCOCC2)c1	-1.09 (inactive)
CCOC(=O)c1c(NC(=O)CCl)sc2c1CCN(C(=O)OCC)C2	-1.2 (inactive)
Cc1ccn(-c2ccc([N+](=O)[O-])cc2)n1	-1.59 (inactive)
Oc1ccc2ccccc2c1C=Nc1ccc(Cl)cn1	active
Cc1ccc(C2C3=C(CC(C)(C)CC3=O)OC3=C2C(=O)CC(C)(C)C3)s1	-5.64 (inactive)
CC12C=CC(=O)C=C1CCC1C3CC(O)C(O)(C(=O)CO)C3(C)CC(O)C12F (stereo unspecified)	1.13 (inactive)
CC(C)(C)[Si](C)(C)N1C(=O)C[C@H]1C(=O)O	1.19 (inactive)

Compound	fold change
O=c1[nH]c(=O)c2cc3c(=O)[nH]c(=O)c3cc12	2.77 (active)
CC(Sc1ccccc1)C(=O)N[C@@H]1C[C@H]2CC[C@@H]1C2 (stereo partly specified)	-1.09 (inactive)
Cc1[nH]nc2c1C1(CCCCC1)C(C#N)=C(N)O2	-1.09 (inactive)
CC(=O)C(C(C)=O)C(C(C)=O)C(C)=O	3.14 (active)
O=C1CSc2ccc(NC(=O)C3CCCC3)cc2N1	1.29 (inactive)
CC(=O)OC1CCC2(C)C(=CCC3C2CCC2(C)C3CC3OC32[C@H](C)OC(C)=O)C1 (stereo partly specified)	4.11 (active)
c1ccc2cc(NCSCc3nc4ccccc4c4ccccc34)ccc2c1	-1.54 (inactive)
COC(=O)c1nonc1N	-1.05 (inactive)
Cc1ccc(-c2nnnn2C(C#N)=P(c2ccccc2)(c2ccccc2)c2ccccc2)cc1	2.78 (active)
Cc1nc2ccccc2nc1NO	active
Cc1c(C(C)C)c(=O)n(-c2ccc(S(=O)(=O)NC3CC3)cc2)n1C	-2.25 (inactive)
Nc1nnc(SCc2ccc(Cl)cc2)s1	1.21 (inactive)
O=[N+]([O-])c1ccc(Cl)cc1SCCO	3.06 (active)
CN(CCCN1c2ccccc2CCc2ccccc21)c1nc(-c2ccc(F)cc2)cs1	-1.32 (inactive)
Cc1ccc(-c2noc(COc3ccc4c(c3)OCO4)n2)cc1	1.5 (inactive)
O=c1[nH]cnc2nn(-c3ccccc3)nc12	inactive
CC(C)CC(N)C(N)=O (stereo unspecified)	-2.69 (inactive)
Nc1ncnc2c1ncn2[C@H]1C[C@H](O)[C@@H](COP(=O)(O)O)O1	-1.8 (inactive)
CCOC(=O)c1c(NC(=O)C(F)(F)F)sc2c1CCN(C(=O)OCC)C2	1.21 (inactive)
O=C1NC(=S)S/C1=C\c1ccsc1	-1 (inactive)
Nc1cc2ccccc2cc1N	-1.17 (inactive)
COc1ccc(-c2nc(-c3cccnc3)no2)cc1	-1.74 (inactive)
COc1cc(N=Cc2cc(Cl)cc(Cl)c2O)c(OC)cc1Cl	inactive

Compound	fold change
c1ccc(-c2ccc(CSc3nc4ccccc4o3)cc2)cc1	-1.02 (inactive)
O=C(O)/C=C/C(=O)NC1CCCCNC1=O (stereo unspecified)	-1.55 (inactive)
Cc1cc2c(cc1C)-c1c(ssc1=Nc1ccc(S(N)(=O)=O)cc1)C(C)(C)N2	-1.69 (inactive)
CC(C)OC(=O)/C(C#N)=C\c1cccn1C	-3.04 (inactive)
O=C1CC(=O)N(c2ccc(Br)cc2)N1	-1.32 (inactive)
ClC(Cl)(Cl)C(c1ccc(Br)cc1)c1ccc(Br)cc1	3.49 (active)
COC(=O)C1=C(C)OC(N)=C(C#N)C1c1cccs1 (stereo unspecified)	-1.65 (inactive)
CN1C(=O)COc2ccc(S(=O)(=O)N3CCOCC3)cc21	-1.01 (inactive)
O=S(=O)(O)c1ccc(-c2nnc(-c3ccccn3)nc2-c2ccc(S(=O)(=O)O)o2)o1	-1.16 (inactive)
CC(=NCCCN1CCOCC1)c1c(C(F)(F)F)[nH]n(-c2nc3ccccc3s2)c1=O	inactive
O=[N+]([O-])c1ccc(N=Cc2cc(Br)cc([N+](=O)[O-])c2O)cc1	inactive
c1ccc(-c2nc(-c3cccnc3)[nH]c2-c2ccccc2)cc1	1.14 (inactive)
COc1ccc(C(O)c2nccn2C)cc1OC (stereo unspecified)	-1.55 (inactive)
Cc1ccc(S(=O)(=O)NC2CCCC2)cc1	-1.31 (inactive)
CC1CCCN(S(=O)(=O)c2cc(Cl)ccc2Cl)C1 (stereo unspecified)	3.18 (active)
O=C1c2ccc(Br)cc2C(=O)N1CNc1ccc(Br)cc1	2.94 (active)
Clc1[nH]nc2ccccc12	1.09 (inactive)
Cc1cc(C)n2[nH]c(=O)c([N+](=O)[O-])c2n1	1.66 (inactive)
CCOC(=O)c1c(NC(=O)C23CC4CC(CC(C4)C2)C3)sc2c1CCN(C(=O)OCC)C2	-1.15 (inactive)

Reference: PubChem BioAssay AID1259312 (Keith Lab, Institute of Cancer Science, University of …, 2017)
